aSyn UTR act: Activators via SNCA 5'UTR binding, MLPCN; alpha-synuclein 5'UTR reporter, activators screen; activity score, % (tested at 7.5 µM), hits read low; 300,000 compounds, 7.1% hits; in the data active = activity score below about -60%
* marks the source's active call; other numbers are inactive results. Only a sample is shown.

SMILES	aSyn UTR act
Cc1cccc(-n2c(O)c(/C=C3/C(c4ccccc4)=Nc4ccccc43)c(=O)[nH]c2=O)c1	-174*
C[C@]12CCC3C(CCC4=CC(O)CC[C@@]43/C=N/O)C1(O)CCC2C1=CC(=O)OC1 (some centres undefined)	113
CN1C(=O)N(C)C(=O)C2(Cc3cc([N+](=O)[O-])ccc3N(C)C2c2ccccc2)C1=O (centres undefined)	-62*
Cc1ccc(-c2cc(-c3ccccc3)cc(-c3ccccc3)[n+]2-c2ccccc2)cc1	85
COc1cc2c(cc1OC)-c1c(OC)c(OC)c(OC)c3ccnc(c13)C2=O	104
CCOc1ccc2nc(N3CCC(C(=O)N4CCC5(CC4)OCCO5)CC3)sc2c1	-82*
O=C1NC(=O)N(c2ccccc2)C(=O)/C1=C\C=C\c1ccccc1	-119*
O=c1c2ccccc2nc(/C=C/c2ccc(O)cc2)n1-c1ccc(O)cc1	-80*
O=Cc1cn(Cc2cccc([N+](=O)[O-])c2)c2ccccc12	94
Cc1ccc(-n2c(C)nc3cc(Cl)ccc3c2=O)nc1	-117*
O=C(C1CCN(c2nc3ccc(Br)cc3s2)CC1)N1CCC2(CC1)OCCO2	-80*
O=c1c2ccccc2nc(/C=C/c2ccc([N+](=O)[O-])o2)n1-c1ccc(O)cc1	100
O=c1c2ccccc2nc(Cc2ccccc2)n1-c1ccccc1	-84*
CCn1c(NN=O)nc2ccccc21	74
Cn1c(NN=O)nc2ccccc21	69
CN1CCc2nc(SCC(=O)OC(C)(C)C)c(C#N)cc2C1	-281*
CN(C)C(=O)Oc1ccc(C(=O)c2ccccc2)cc1	-68*
Cc1ccc(-c2nn(Cc3ccccc3)cc2C=O)cc1	-138*
Cc1ccc(-c2nc(N3CCOCC3)s[n+]2-c2ccccc2)cc1	-233*
COc1ccc(CNCCc2c(C)[nH]c3ccc(OC(F)(F)F)cc23)c(OC)c1	90
CC12CC[C@H]3[C@@H](CCC4(O)C[C@H](O)CCC34/C=N/NC(=O)c3ccccc3O)C1(O)CCC2C1=CC(=O)OC1 (some centres undefined)	77
CCOc1cccc(CNCCc2c(C)[nH]c3ccc(OC(F)(F)F)cc23)c1O	113
CC(C)n1c(O)c(C2c3cc(Cl)ccc3Oc3[nH]c(=O)n(C(C)C)c(=O)c32)c(=O)[nH]c1=O (centres undefined)	-88*
O=C(Nc1cccc(Cl)c1)c1c(O)c2c(n(Cc3ccco3)c1=O)CCCC2	-87*
COc1ccc(O)c2c(=O)c3c(OC)cc4c(c3oc12)C1C=COC1O4 (centres undefined)	94
SMILES	aSyn UTR act
CC(=O)Nc1ccccc1C(=O)OCc1ccc(F)cc1	-84*
CC(=O)O[C@@H]1/C=C/[C@](C)(O)C[C@@H](C)C/C=C/[C@H]2[C@@H]3O[C@]3(C)[C@@H](C)[C@H]3[C@H](Cc4ccccc4)NC(=O)[C@@]312	114
CC[C@@]1(O)C(=O)OCc2c1cc1n(c2=O)Cc2cc3ccccc3nc2-1	116
Cc1ccccc1NC(=O)CCl	-71*
Cc1cc(C(=O)CS(=O)c2ccc(F)cc2)cc(C)c1OC(=O)N(C)C (centres undefined)	-68*
C[C@H]1O[C@@H](OC2CC[C@]3(C=O)[C@H]4CC[C@]5(C)[C@@H](C6=CC(=O)OC6)CC[C@]5(O)[C@@H]4CC[C@]3(O)C2)CC2OC(C)(C)OC21 (some centres undefined)	96
CN(C)C(=O)Oc1ccc2c(=O)c(Oc3ccccc3Br)coc2c1	-77*
CC(C)c1ccc(N2C(=O)NC(=O)/C(=C\C=C\c3ccco3)C2=O)cc1	-70*
NC(Cc1nc2ccccc2[nH]1)c1ccc(Cl)cc1 (centres undefined)	-167*
O=c1[nH]c(=S)[nH]c(O)c1N=Nc1ccc(SC(F)F)cc1	-72*
CCN1C(=O)C(=Cc2ccc(C)s2)C(=O)N(CC)C1=S	-158*
Cn1c(O)c(C(=N)COc2ccccc2)c(=O)n(C)c1=O	-67*
CCC(C)C(=O)N[C@@H](c1ccccc1)[C@@H](O)C(=O)O[C@H]1C[C@@]2(O)[C@@H](OC(=O)c3ccccc3)C3[C@](C)(C(=O)[C@H](OC(C)=O)C(=C1C)C2(C)C)[C@@H](O)C[C@H]1OC[C@@]31OC(C)=O (some centres undefined)	103
CCC1(OC(=O)CN)C(=O)OCc2c1cc1n(c2=O)Cc2cc3ccccc3nc2-1 (centres undefined)	103
C/C=C(\C)C(=O)N[C@@H](c1ccccc1)[C@@H](O)C(=O)O[C@H]1C[C@@]2(O)[C@@H](OC(=O)c3ccccc3)C3[C@](C)(C(=O)[C@H](OC(C)=O)C(=C1C)C2(C)C)[C@H](O)C[C@H]1OC[C@@]31OC(C)=O (some centres undefined)	110

Screens (PubChem)
